About 11,000 (3.5%) of roughly 310,000 compounds were called active. Not shown: some 4% with an inconclusive outcome. Calls come from the whole dose curve; as a rule, active = well fitted inhibition curve with a large enough effect; inconclusive = small, poorly fitted or top-dose-only effect, or another doubt; inactive = no such curve, though single readings can be large or run the other way. This excerpt belongs to a sample that is enriched for actives.
Target: 4'-phosphopantetheinyl transferase ffp (Bacillus subtilis) (UniProt Q9F4F7)
Experiment: qHTS Assay for Inhibitors of Bacillus subtilis Sfp phosphopantetheinyl transferase (PPTase);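 note: the enzyme is Sfp with the accession as filed and its product quenches rhodamine fluorescence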;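 for largest response in the series, negative = inhibition: 0% = enzyme reaction without inhibitor and -100% = no enzyme wells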
Settings: Biochemical Sfp PPTase activity
Text: Assay Submitter: Michael Burkart, University of California, San Diego
Screening Center PI: Austin, C.P.
Screening Center: NIH Chemical Genomics Center [NCGC]
The covalent attachment of a phosphopantetheinyl (4'-PP) arm to a variety of synthases and other proteins is a key posttranslational protein modification. The 4'-PP is installed on the proteins post-translationally from coenzyme A (CoA) on a conserved serine residue by action of phosphopantetheinyl transferase (PPTase) enzymes. Phosphopantetheinylation is essential for synthase activity, and removal of the PPTase gene precludes natural product synthesis in microorganisms, or in the case of fatty acid biosynthesis, renders the organism unviable. PPTase enzymes belong to a distinct structural superfamily. Within bacteria, these enzymes are grouped into two classes based upon primary structure, the AcpS-Type and Sfp-Type PPTases.
Sfp-type PPTases, corresponding to an activator of surfactin production in Bacillus subtilis, are responsible for modifying type I polyketide and nonribosomal peptide synthases of prokaryotes. Sfp-type PPTases are responsible for the activation of a variety of pathogen-associated virulence factors. Among these compounds are toxins such as mycolactone from Mycobacterium ulcerans, siderophores such as vibriobactin from Vibrio cholerae or mycobactin from Mycobacterium tuberculosis, as well as the mycolic acids which form the waxy cell wall of Mycobacteria. The biosyntheses of these natural products are considered attractive targets for drug design.
In search of small molecule Sfp-PPTase inhibitors, a fluorescence quenching assay was developed for detection of Bacillus subtilis Sfp-PPTase enzymatic activity in a miniaturized high-throughput format. The consensus ybbr acceptor peptide […] was N-terminally labeled with Black Hole Quencher-2 (BHQ-2) and used in combination with rhodamine-labeled coenzyme A as a co-substrate.
Inhibition of Sfp-PPTase was detected by recording the fluorescence intensity change over a 30-minute reaction period at a 525 nm excitation and 598 nm emission. Reagents were supplied by Michael Burkart and Timothy Foley, University of California at San Diego.
This BioAssay deposition is for validation of the developed Sfp-PPtase assay.
Assay Buffer: 50 mM Hepes-Na pH 7.6, 10 mM MgCl2, 0.01% Nonidet P-40, and 0.01% BSA.
3 uL of Sfp-PPTase enzyme (final concentration 15 nM) and 1 uL of substrate mixture (final concentration for rhodamine-CoA and BHQ-2-YbbR 5 uM and 12.5 uM, respectively) dispensed in columns 1, 2, 5 - 48. Columns 1 and 2 used to generate neutral control (uninhibited reaction)
Three uL of reagents, consisting of buffer (in columns 3 and 4 as negative control) and Sfp-PPTase (in columns 1, 2, 5 - 48) were dispensed into 1,536-well Greiner black solid bottom plate. Compounds (23 nL) were transferred via Kalypsys pintool equipped with 1,536-pin array. The plate was incubated for 15 min at room temperature, followed by the addition of 1 uL substrate to start the reaction. The plate was then centrifuged at 1000 rpm for 15 seconds, and the fluorescence intensity recorded on a ViewLux High-throughput CCD imager (Perkin-Elmer) using standard BODIPY optics (525 nm excitation and 598 nm emission). The plate was then incubated for 30 minutes, and a second read on the ViewLux was performed. The fluorescence intensity difference over the 30-minute period was used to calculate the respective reaction rate for each well.
Potency is the fitted concentration of half-maximal effect.

SMILES | largest response in the series, negative = inhibition | Potency
COc1ccc(C2=NN(C(C)=O)C(c3ccccc3)C2)cc1 (stereo not given) | 9.33% (inactive) | 
COc1cccc(S(=O)(=O)NCc2ccc(C(=O)NCc3ccccn3)cc2)c1 | 12.9% (inactive) | 
CC(C)(C)c1cc(=O)n2c(nc3ccccc32)[nH]1 | 30.5% (inactive) | 
CCOC(=O)C1=C(C)Nc2sc(C(=O)c3ccc(Br)cc3)c(N)c2C1c1ccc(C(=O)OC)cc1 (stereo not given) | 15.8% (inactive) | 
CC(C)c1cnc(NC(=O)Cc2ccccc2)s1 | 26.8% (inactive) | 
O=S(=O)(NCc1ccccc1)c1ccc(S(=O)(=O)N2CCCC2)cc1 | -13.6% (inactive) | 
CC1CCN(S(=O)(=O)c2ccc3c(ccn3CC(=O)O)c2)CC1 | 13.3% (inactive) | 
COc1ccc(OC)c([C@H](O)CNC(=O)CN)c1 | 4.71% (inactive) | 
COc1ccc(C(C)C)cc1S(=O)(=O)Nc1ncn[nH]1 | 16.1% (inactive) | 
Cc1ccc(NS(=O)(=O)c2ccc3c(c2)oc(=O)n3C)c(C)c1 | 5.37% (inactive) | 
CCOC(=O)N1CCC(N2Cc3cccc(C(=O)Nc4ccc(S(=O)(=O)N(CC)CC)cc4)c3C2=O)CC1 | -1.4% (inactive) | 
CCOC(=O)C1(Cc2ccccc2C)CCCN(C(=O)c2ccc(COC)o2)C1 (stereo not given) | -22.7% (inactive) | 
CC(C)c1ccc(N2CCN(C(=O)c3ccccc3NC(=O)/C=C(\C(=O)O)c3ccccc3)CC2)cc1 |  | 56.2 µM (active)
COc1cc(/C=C2/C(=O)ON=C2C)ccc1OCc1ccccc1F |  | 56.2 µM (active)
COc1ccccc1N1CCN(/N=C\C(Br)=C\c2ccccc2)CC1 |  | 31.6 µM (active)
CCOC(=O)C1=C(c2ccccc2)NC(=O)NC1c1cc(OCC)c(O)c([N+](=O)[O-])c1 (stereo not given) | 10.9% (inactive) | 
CCc1cccc(NC(=O)CCCN2C(=O)C(c3ccccc3)Oc3cccnc32)c1 (stereo not given) | 11.6% (inactive) | 
Oc1ccc(CNc2ccccc2O)cc1 |  | 50.1 µM (active)
CCCc1nc2c(c(=O)c3ccccc3n2C)c(=O)n1-c1cc(C)cc(C)c1 | -11.4% (inactive) | 
O=C1N/C(=C/c2cccn2-c2ccccc2)C(=O)N1c1cccc(Cl)c1 | 12.7% (inactive) | 
CCOC(=O)c1sc2nc(CSc3ccccc3)[nH]c(=O)c2c1C | 1.58% (inactive) | 
CN(CCO)c1ccc(/C=N/Nc2nncc3ccccc23)cc1 | 6.72% (inactive) | 
O=C(CC1C(=O)NCCN1CC(c1ccccc1)c1ccccc1)NCC1CCOCC1 (stereo not given) | -5.38% (inactive) | 

SMILES | largest response in the series, negative = inhibition | Potency
O=C(O)c1ccc(NC(=O)c2ccc(COc3ccc(Cl)cc3)o2)cc1 | 9.95% (inactive) | 
Cc1c(Cl)cccc1NC(=O)NCCCN1CCCC1=O | 4.97% (inactive) | 
COc1ccccc1NC(=O)CSc1nnc(C)n1CC1CCCO1 (stereo not given) | 14.7% (inactive) | 
c1ccc(-c2nc(NCc3ccco3)c3ccccc3n2)cc1 |  | 11.2 µM (active)
CC(N)(C(=O)O)c1ccc(-c2nn[nH]n2)cc1 (stereo not given) |  | 35.5 µM (active)
CCOc1ccc(N(CC(=O)Nc2ccccc2F)S(=O)(=O)c2c(C)[nH]c(=O)[nH]c2=O)cc1 | 9.89% (inactive) | 
CNC(=S)NNC(=O)c1oc2nc(-c3ccccc3)cc(-c3ccco3)c2c1N |  | 12.6 µM (active)
CCCc1cc(=S)n2c([nH]c3ccccc32)c1C#N |  | 56.2 µM (active)
COc1cc2c(cc1OC)CN(CC(=O)Nc1ccc(F)cc1)CC2 | 2.33% (inactive) | 
O=C(Cc1cccs1)NCc1cccc(C(F)(F)F)c1 | 6.74% (inactive) | 
Cc1cc(S(=O)(=O)NCC(C)C)ccc1OCC(=O)NC1CC1 | 18.8% (inactive) | 
Cc1ccc(C(=O)NC23CC4CC(CC(C4)C2)C3)c(Cl)c1 | 2.46% (inactive) | 
NC(=O)C1CCN(CC(O)CSc2ccc(F)cc2)CC1 (stereo not given) | 0.977% (inactive) | 
COc1cccc(CC(=O)N2CCc3nc(COc4ccccc4)c4c(c3C2)CO[C@@H](C)C4)c1 | -1.37% (inactive) | 
CN1C2CCC1CC(NC(=O)c1ccc([N+](=O)[O-])cc1)C2 (stereo not given) | 9.32% (inactive) | 
Brc1ccc(-c2nn[nH]n2)cc1 | 19% (inactive) | 
OCCN1CCN(C(=S)c2ccc(-c3ccccc3)cc2)CC1 |  | 7.08 µM (active)
Cc1ccc(NS(=O)(=O)c2ccc(C)c(NC(=O)COc3ccc4ccccc4c3)c2)c(C)c1 | -28.6% (inactive) | 
COc1ccc(N2C(=O)CC(SC(C)C)C2=O)cc1 (stereo not given) | 7.97% (inactive) | 
O=C(NCc1ccco1)C(c1ccncc1)N(C(=O)Cn1nnc2ccccc21)c1ccccc1 (stereo not given) | 18% (inactive) | 
COC(=O)c1ccc(OC(=O)c2cnccn2)cc1 | -8.15% (inactive) | 
CCOc1ccc(N(CC(=O)Nc2cccc(OC)c2)S(C)(=O)=O)cc1 | 21.6% (inactive) | 

Source: PubChem BioAssay AID1490 (National Center for Advancing Translational Sciences (NCATS), 2009)
